From PubChem BioAssay (EPA / NIEHS)
Records with an inconclusive call do not appear. Activity calls are given as the source filed them. The calls were made as follows, unless noted: active = hit-call score of the fitted dose curve at least 0.9, where 1 is the maximum; inconclusive = response in the unintended direction; inactive = score below 0.9.

molecular target: human Peripheral-type Benzodiazepine Receptor (PBR), TSPO (gene 706) (UniProt P30536); assay: NVS_MP_hPBR: NovaScreen (NVS) Membrane Protein Assay for human Peripheral-type Benzodiazepine Receptor (PBR) (AID 2283331);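 also: hits reduce radioligand binding relative to DMSO baseline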
Outline: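 Cell-free binding to human colonic membrane preparations measured by filter-based scintillation counting after 1 h. Compounds first run at 25 uM in duplicate, then concentration series for actives; signal loss against DMSO baseline.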

Sequence of human Peripheral-type Benzodiazepine Receptor (PBR), TSPO (gene 706) (P30536 whole entry, looked up): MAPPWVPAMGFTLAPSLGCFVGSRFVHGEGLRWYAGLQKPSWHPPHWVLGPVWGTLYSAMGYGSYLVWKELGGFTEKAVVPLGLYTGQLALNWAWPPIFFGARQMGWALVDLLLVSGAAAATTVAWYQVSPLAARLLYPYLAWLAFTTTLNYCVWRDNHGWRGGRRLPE

| Structure (SMILES) | AC50 | outcome |
| --- | --- | --- |
| C[C@@H](Oc1ccc(CNC(=O)c2cccnc2Oc2ccc3c(c2)OCO3)c(F)c1)C(=O)O | 20.8 µM (active) | – |
| CC(C)C(=O)Nc1ccc([N+](=O)[O-])c(C(F)(F)F)c1 | – | inactive |
| CCN(CC)C(=S)SSC(=S)N(CC)CC | 3.21 µM (active) | – |
| c1ccc2cc3ccccc3cc2c1 | – | inactive |

molecular target: Voltage-gated inwardly rectifying potassium channel KCNH2 (Homo sapiens) (UniProt Q12809); assay: NVS_IC_hKhERGCh: NovaScreen (NVS) Ion Channel Assay for human Potassium Channel ERG (KhERGCh) (AID 2283333)
Outline: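 Membranes from CHO cells expressing human ERG; displacement of radioligand measured by filtration and scintillation after 0.75 h. Single-concentration duplicate screen at 25 uM, then concentration-response for actives; DMSO baseline.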

Sequence of Voltage-gated inwardly rectifying potassium channel KCNH2 (Homo sapiens) (Q12809 whole entry, looked up): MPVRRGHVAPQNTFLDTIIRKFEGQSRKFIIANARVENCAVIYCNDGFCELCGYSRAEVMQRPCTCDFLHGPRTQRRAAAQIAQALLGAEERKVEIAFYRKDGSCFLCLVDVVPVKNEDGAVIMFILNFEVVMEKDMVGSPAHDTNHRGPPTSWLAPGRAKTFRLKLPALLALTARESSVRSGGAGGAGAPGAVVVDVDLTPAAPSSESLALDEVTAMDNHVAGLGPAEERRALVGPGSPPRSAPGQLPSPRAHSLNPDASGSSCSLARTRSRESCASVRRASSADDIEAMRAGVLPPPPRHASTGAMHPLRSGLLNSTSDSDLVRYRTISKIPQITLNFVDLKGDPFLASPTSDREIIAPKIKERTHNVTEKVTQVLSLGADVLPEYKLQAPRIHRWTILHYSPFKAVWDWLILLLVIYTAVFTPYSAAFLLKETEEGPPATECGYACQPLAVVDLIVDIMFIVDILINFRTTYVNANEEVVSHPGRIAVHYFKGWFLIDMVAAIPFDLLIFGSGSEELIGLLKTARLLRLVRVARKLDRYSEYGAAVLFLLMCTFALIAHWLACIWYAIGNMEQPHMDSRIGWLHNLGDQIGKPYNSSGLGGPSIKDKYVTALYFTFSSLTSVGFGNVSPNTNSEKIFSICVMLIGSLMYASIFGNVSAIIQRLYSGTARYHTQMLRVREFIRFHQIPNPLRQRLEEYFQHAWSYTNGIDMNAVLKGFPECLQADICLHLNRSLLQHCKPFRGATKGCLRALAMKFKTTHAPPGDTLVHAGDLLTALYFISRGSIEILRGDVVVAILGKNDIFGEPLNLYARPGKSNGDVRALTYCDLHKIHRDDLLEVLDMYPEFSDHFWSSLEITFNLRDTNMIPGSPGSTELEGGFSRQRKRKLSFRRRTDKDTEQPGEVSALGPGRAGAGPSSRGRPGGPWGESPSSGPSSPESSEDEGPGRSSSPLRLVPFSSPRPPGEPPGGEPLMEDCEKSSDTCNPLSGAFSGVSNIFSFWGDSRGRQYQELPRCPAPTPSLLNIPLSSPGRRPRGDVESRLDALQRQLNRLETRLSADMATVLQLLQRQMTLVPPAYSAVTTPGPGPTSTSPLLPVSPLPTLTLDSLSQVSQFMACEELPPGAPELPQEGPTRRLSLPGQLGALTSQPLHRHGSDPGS

| Structure (SMILES) | AC50 | outcome |
| --- | --- | --- |
| O=S(=O)(O)c1ccc(N=Nc2c(O)ccc3cc(S(=O)(=O)O)ccc23)cc1 | 12.3 µM (active) | – |
| CCCCN1C(=O)[C@@H]([C@H](O)C2CCCCC2)NC(=O)C12CCN(Cc1ccc(Oc3ccc(C(=O)O)cc3)cc1)CC2 | – | inactive |
| c1ccc(C(O[C@@H]2CCCN(CCc3ccc4c(c3)OCO4)C2)c2ccccc2)cc1 | – | inactive |
| OC[C@H]1O[C@@](CO)(O[C@H]2O[C@H](CO)[C@@H](O)[C@H](O)[C@H]2O)[C@@H](O)[C@@H]1O | – | inactive |

molecular target: Glutamate receptor ionotropic, kainate 1 (Rattus norvegicus) (UniProt P22756); assay: NVS_IC_rKAR: NovaScreen (NVS) Ion Channel Assay for rat Kainic Acid Receptors (KAR) (AID 2283334; active = hit-call score of the fitted dose curve at least 0.9, where 1 is the maximum; inactive = score below 0.9)
Outline: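 Rat forebrain membrane preparation incubated 1 h with radioligand and test chemical; bound signal read by filtration and scintillation. Single-concentration screen at 25 uM, then concentration series to 50 uM maximum.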

Sequence of Glutamate receptor ionotropic, kainate 1 (Rattus norvegicus) (P22756 whole entry, looked up): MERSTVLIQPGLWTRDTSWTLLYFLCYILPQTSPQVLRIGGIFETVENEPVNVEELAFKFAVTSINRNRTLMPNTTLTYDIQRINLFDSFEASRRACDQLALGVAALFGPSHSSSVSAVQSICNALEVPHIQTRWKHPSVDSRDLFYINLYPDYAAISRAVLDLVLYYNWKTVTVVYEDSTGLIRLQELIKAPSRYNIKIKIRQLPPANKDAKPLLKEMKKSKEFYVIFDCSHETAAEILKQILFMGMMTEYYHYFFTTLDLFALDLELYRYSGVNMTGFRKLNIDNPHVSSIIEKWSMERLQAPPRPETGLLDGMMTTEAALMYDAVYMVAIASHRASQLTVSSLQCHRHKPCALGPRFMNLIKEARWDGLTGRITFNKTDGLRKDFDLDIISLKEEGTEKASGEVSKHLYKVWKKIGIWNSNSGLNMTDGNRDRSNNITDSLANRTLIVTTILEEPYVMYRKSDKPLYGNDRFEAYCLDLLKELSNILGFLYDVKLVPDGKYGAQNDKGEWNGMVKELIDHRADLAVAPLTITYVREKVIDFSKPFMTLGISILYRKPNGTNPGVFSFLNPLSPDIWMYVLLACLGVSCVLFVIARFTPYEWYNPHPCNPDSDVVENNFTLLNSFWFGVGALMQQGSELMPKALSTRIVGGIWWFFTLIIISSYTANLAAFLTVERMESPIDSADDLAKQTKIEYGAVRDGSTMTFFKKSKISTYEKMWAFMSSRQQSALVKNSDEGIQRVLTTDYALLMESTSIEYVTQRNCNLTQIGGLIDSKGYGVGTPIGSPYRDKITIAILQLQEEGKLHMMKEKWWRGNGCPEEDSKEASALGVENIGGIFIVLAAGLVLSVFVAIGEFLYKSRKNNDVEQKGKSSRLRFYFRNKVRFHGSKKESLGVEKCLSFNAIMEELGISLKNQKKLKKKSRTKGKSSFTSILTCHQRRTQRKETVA

| Structure (SMILES) | outcome |
| --- | --- |
| O=S(=O)(O)c1ccc(N=Nc2c(O)ccc3cc(S(=O)(=O)O)ccc23)cc1 | inactive |
| COc1cc2c(c(OC)c1OC)-c1ccc(OC)c(=O)cc1[C@@H](NC(C)=O)CC2 | inactive |
| O=C(O)c1cccc(C[C@@H]2COc3ccc(OCc4nc5cc(F)ccc5s4)cc3[C@@H]2O)c1 | inactive |
| C=CCc1cc(S(=O)(=O)c2ccc(O)c(CC=C)c2)ccc1O | inactive |
| OC[C@H]1O[C@@](CO)(O[C@H]2O[C@H](CO)[C@@H](O)[C@H](O)[C@H]2O)[C@@H](O)[C@@H]1O | inactive |

molecular target: rat Peripheral-type Benzodiazepine Receptor (PBR), Tspo (gene 24230) (UniProt P16257); assay: NVS_MP_rPBR: NovaScreen (NVS) Membrane Protein Assay for rat Peripheral-type Benzodiazepine Receptor (PBR) (AID 2283335)
Outline: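 Single-concentration duplicate screening at 25 uM preceded concentration-series retesting of actives. Binding of a specific radioligand to rat kidney membrane PBR was read by filtration radiodetection after 1 h, with plate-wise positive and negative controls.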

Sequence of rat Peripheral-type Benzodiazepine Receptor (PBR), Tspo (gene 24230) (P16257 whole entry, looked up): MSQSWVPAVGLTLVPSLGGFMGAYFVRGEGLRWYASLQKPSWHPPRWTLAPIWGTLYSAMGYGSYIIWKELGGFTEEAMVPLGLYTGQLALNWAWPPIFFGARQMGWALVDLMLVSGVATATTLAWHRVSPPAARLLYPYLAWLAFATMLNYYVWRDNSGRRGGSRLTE

| Structure (SMILES) | AC50 | outcome |
| --- | --- | --- |
| CC(C)C(=O)Nc1ccc([N+](=O)[O-])c(C(F)(F)F)c1 | 4.95 µM (active) | – |
| c1ccc(C(O[C@@H]2CCCN(CCc3ccc4c(c3)OCO4)C2)c2ccccc2)cc1 | – | inactive |
| CCN(CC)C(=S)SSC(=S)N(CC)CC | 0.31 µM (active) | – |

molecular target: Small conductance calcium-activated potassium channel protein 1 (Rattus norvegicus) (UniProt P70606); assay: NVS_IC_rKCaCh: NovaScreen (NVS) Ion Channel Assay for rat Potassium Channel, Ca2+ Act., VI (KCaCh) (AID 2283336)
Outline: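 Filter-based scintillation counting of radioligand bound to rat forebrain membrane preparations, measured 1 h after compound addition. Primary screen used 25 uM in duplicate, with concentration-response follow-up; signal decrease relative to DMSO marks activity.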

Sequence of Small conductance calcium-activated potassium channel protein 1 (Rattus norvegicus) (P70606 whole entry, looked up): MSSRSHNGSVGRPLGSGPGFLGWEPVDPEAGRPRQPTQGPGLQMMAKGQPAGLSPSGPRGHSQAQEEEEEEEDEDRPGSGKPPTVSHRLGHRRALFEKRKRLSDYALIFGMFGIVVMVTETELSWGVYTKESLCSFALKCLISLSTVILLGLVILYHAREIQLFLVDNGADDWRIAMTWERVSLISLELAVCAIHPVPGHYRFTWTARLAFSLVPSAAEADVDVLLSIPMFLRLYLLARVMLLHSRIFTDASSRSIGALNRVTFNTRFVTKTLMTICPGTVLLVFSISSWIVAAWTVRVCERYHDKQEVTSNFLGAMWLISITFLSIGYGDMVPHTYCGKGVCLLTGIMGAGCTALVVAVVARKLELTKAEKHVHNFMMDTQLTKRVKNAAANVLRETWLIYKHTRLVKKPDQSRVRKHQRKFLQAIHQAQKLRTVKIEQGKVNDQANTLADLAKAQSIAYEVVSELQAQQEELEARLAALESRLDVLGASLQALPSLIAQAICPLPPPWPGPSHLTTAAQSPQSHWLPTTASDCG

| Structure (SMILES) | outcome |
| --- | --- |
| CC1(C)C(=O)N(Cl)C(=O)N1Cl | inactive |
| Cc1nc(-c2ccccn2)ncc1C(=O)Nn1cc(C)c2cc(F)ccc21 | inactive |
| OCc1ccccc1 | inactive |

test system: not listed separately; assay: NVS_IC_rCaBTZCHL: NovaScreen (NVS) Ion Channel Assay for Calcium Channel, Type L, Benzothiazepine Site (CaBTZCHL) (AID 2283337)
Outline: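 Rat cortical membrane preparation, cell-free. Radioligand displaced by test chemical; 1.5 h incubation; filtration, scintillation count. DMSO = negative control/baseline. Primary: duplicate, 25 uM; secondary: concentration series.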

| Structure (SMILES) | outcome | AC50 |
| --- | --- | --- |
| C=CCc1cc(S(=O)(=O)c2ccc(O)c(CC=C)c2)ccc1O | inactive | – |
| COc1cc(C(C)C)c2c(c1)S(=O)(=O)N(COc1cc(=O)n3cccc(OCCN4CCCCC4)c3n1)C2=O | – | 3.14 µM (active) |
| CC(C)C(=O)Nc1ccc([N+](=O)[O-])c(C(F)(F)F)c1 | inactive | – |
| CCn1nc(C)c2c1C(=O)NCC(c1ccc(O)cc1)=N2 | inactive | – |
| c1ccc(C(O[C@@H]2CCCN(CCc3ccc4c(c3)OCO4)C2)c2ccccc2)cc1 | – | 0.428 µM (active) |
| Cc1nccn1-c1ccc(Sc2cccc(C3(C(N)=O)CCOCC3)c2)cc1 | inactive | – |
| CCCCCCCCN(C)C | inactive | – |

molecular target: bovine Gamma-Aminobutyric Acid Type A Receptor Agonist (GABAR Agonist), GABRA1 (gene 780973) (UniProt P08219); assay: NVS_LGIC_bGABAR_Agonist: NovaScreen (NVS) Ligand-Gated Ion Channel Assay for bovine Gamma-Aminobutyric Acid Type A Receptor Agonist (GABAR Agonist) (AID 2283338)
Outline: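 Radioligand binding to bovine cerebellar membranes in agonist format, read by filter-based scintillation counting after 1 h. Primary screen in duplicate at 25 uM, with actives followed in concentration series. Gain of signal versus DMSO.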

Sequence of bovine Gamma-Aminobutyric Acid Type A Receptor Agonist (GABAR Agonist), GABRA1 (gene 780973) (P08219 whole entry, looked up): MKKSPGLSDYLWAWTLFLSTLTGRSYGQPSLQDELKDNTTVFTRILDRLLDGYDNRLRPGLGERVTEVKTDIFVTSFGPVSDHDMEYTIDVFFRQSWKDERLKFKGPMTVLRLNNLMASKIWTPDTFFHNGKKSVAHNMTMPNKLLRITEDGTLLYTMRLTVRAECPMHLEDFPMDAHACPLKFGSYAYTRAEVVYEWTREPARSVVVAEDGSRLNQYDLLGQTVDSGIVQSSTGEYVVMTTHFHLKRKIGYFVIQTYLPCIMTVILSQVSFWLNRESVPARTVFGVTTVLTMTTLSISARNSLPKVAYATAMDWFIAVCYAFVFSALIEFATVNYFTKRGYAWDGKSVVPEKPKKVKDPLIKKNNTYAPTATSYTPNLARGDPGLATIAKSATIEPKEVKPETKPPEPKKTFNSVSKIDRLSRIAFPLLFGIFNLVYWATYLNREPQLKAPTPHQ

| Structure (SMILES) | outcome |
| --- | --- |
| O=C1CN(N=Cc2ccc([N+](=O)[O-])o2)C(=O)N1 | inactive |
| CCc1ccc(O)c(C(C)(C)C)c1 | inactive |
| CC(=O)c1ccccc1 | inactive |
| CCCCCCOC(=O)CC(CC(=O)OCCCCCC)(OC(=O)CCC)C(=O)OCCCCCC | inactive |
| OC(Cn1cncn1)(Cn1cncn1)c1ccc(F)cc1F | inactive |
| NC(=O)N1c2ccccc2C=Cc2ccccc21 | inactive |

test system: guinea pig Histamine Receptor (H2), gene 100729734; assay: NVS_GPCR_gH2: NovaScreen (NVS) G Protein-Coupled Receptor Assay for guinea pig Histamine Receptor (H2) (AID 2283342)
Outline: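 Guinea pig striatal membrane preparation with specific radioligand; bound counts measured by filtration and scintillation 1 h post-dosing, DMSO as baseline. Chemicals passing a 25 uM duplicate screen were titrated to a 50 uM maximum.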

| Structure (SMILES) | AC50 | outcome |
| --- | --- | --- |
| Cc1ncc([C@@H](CCCCCCc2ccc3c(n2)NCCC3)CC(=O)O)cn1 | 25 µM (active) | – |
| COc1cc(C(C)C)c2c(c1)S(=O)(=O)N(COc1cc(=O)n3cccc(OCCN4CCCCC4)c3n1)C2=O | 3.13 µM (active) | – |
| CCn1nc(C)c2c1C(=O)NCC(c1ccc(O)cc1)=N2 | – | inactive |
| c1ccc(C(O[C@@H]2CCCN(CCc3ccc4c(c3)OCO4)C2)c2ccccc2)cc1 | 0.337 µM (active) | – |
| Cc1nccn1-c1ccc(Sc2cccc(C3(C(N)=O)CCOCC3)c2)cc1 | – | inactive |

test system: NCBI gene 100848466; assay: NVS_NR_bPR: NovaScreen (NVS) Nuclear Receptor Binding Assay for bovine Progextron Receptor (PR) (AID 2283343);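 as to AC50: actives lower bound radioligand signal below DMSO meaning displacement of the label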
Outline: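 Competitive radioligand binding with membranes from bovine uterus, scintillation read-out at 18 h post-dose. Compounds first tested in duplicate at 25 uM, then actives in concentration series; loss-of-signal relative to DMSO.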

| Structure (SMILES) | outcome | AC50 |
| --- | --- | --- |
| C=CCc1cc(S(=O)(=O)c2ccc(O)c(CC=C)c2)ccc1O | inactive | – |
| Cn1cc[nH]c1=S | inactive | – |
| CC(C)C(=O)Nc1ccc([N+](=O)[O-])c(C(F)(F)F)c1 | inactive | – |
| Cc1nccn1-c1ccc(Sc2cccc(C3(C(N)=O)CCOCC3)c2)cc1 | – | 7.1 µM (active) |

molecular target: human Constitutive Androstane Receptor (CAR), NR1I3 (gene 9970) (UniProt Q14994); assay: NVS_NR_hCAR_Antagonist: NovaScreen (NVS) Nuclear Receptor Binding Assay for human Constitutive Androstane Receptor Antagonism (CAR) (AID 2283344)
Outline: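 Single 25 uM duplicate primary screen, with concentration-series follow-up on actives. Cell-free binding format run in antagonist mode, TR-FRET signal taken 1 h post-dose; activity is signal loss relative to DMSO.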

Sequence of human Constitutive Androstane Receptor (CAR), NR1I3 (gene 9970) (Q14994 whole entry, looked up): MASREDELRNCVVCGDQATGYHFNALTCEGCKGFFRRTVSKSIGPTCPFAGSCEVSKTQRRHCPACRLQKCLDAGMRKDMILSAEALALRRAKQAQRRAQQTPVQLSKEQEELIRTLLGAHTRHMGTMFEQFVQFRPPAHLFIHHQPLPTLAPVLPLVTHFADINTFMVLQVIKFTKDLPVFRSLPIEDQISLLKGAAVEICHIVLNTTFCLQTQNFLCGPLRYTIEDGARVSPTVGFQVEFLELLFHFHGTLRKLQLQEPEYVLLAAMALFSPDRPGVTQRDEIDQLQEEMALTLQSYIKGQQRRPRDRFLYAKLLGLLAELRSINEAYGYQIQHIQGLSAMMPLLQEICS

| Structure (SMILES) | outcome |
| --- | --- |
| O=c1[nH]cnc2c1ncn2[C@H]1CC[C@@H](CO)O1 | inactive |
| CCCCC(CC)C(=O)OCCOCCOCCOC(=O)C(CC)CCCC (stereo not given) | inactive |
| Cc1nc(-c2ccccn2)ncc1C(=O)Nn1cc(C)c2cc(F)ccc21 | inactive |
| CCCCCCCCCCCCCCCCOS(=O)(=O)O | inactive |
| O=C(O)c1ccc2c(c1)nc(C(=O)NC1CCN(C3CC3)CC1)n2Cc1cc(-c2ccc(Cl)s2)on1 | inactive |

molecular target: bovine Estrogen Receptor (ER), ESR1 (gene 407238) (UniProt P49884); assay: NVS_NR_bER: NovaScreen (NVS) Nuclear Receptor Binding Assay for bovine Estrogen Receptor (ER) (AID 2283345);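 also: actives lower the bound radioligand count which means they displace the ER ligand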
Outline: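 Cell-free radioligand binding with bovine uterine membrane extracts, read 18 hours after dosing by scintillation counting. Loss of signal versus DMSO baseline indicates displacement. Primary screen run in duplicate at 25 uM, actives followed in concentration series.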

Sequence of bovine Estrogen Receptor (ER), ESR1 (gene 407238) (P49884 whole entry, looked up): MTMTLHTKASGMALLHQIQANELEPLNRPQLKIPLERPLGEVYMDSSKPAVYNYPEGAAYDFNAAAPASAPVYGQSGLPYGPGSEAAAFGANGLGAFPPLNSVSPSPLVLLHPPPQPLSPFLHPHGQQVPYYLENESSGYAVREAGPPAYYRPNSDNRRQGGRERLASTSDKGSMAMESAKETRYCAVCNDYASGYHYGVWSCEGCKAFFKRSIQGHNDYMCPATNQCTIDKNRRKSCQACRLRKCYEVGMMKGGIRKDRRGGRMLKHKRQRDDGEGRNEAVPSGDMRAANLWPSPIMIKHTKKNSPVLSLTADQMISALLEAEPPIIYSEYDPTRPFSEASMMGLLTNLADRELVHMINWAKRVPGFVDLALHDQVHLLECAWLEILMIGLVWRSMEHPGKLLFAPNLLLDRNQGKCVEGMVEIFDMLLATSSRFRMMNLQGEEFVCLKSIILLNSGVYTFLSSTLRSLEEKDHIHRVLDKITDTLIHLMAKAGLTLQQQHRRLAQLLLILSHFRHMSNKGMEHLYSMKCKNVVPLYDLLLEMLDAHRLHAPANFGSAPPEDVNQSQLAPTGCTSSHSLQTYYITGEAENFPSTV

| Structure (SMILES) | outcome | AC50 |
| --- | --- | --- |
| CCCCC(CC)C(=O)OCCOCCOCCOC(=O)C(CC)CCCC (stereo not given) | inactive | – |
| O=C(O)c1cccc(C[C@@H]2COc3ccc(OCc4nc5cc(F)ccc5s4)cc3[C@@H]2O)c1 | inactive | – |
| C=CCc1cc(S(=O)(=O)c2ccc(O)c(CC=C)c2)ccc1O | – | 19.1 µM (active) |
| NC(=O)N1c2ccccc2C=Cc2ccccc21 | inactive | – |
| c1ccc(C(O[C@@H]2CCCN(CCc3ccc4c(c3)OCO4)C2)c2ccccc2)cc1 | inactive | – |
| C[C@]12C=CC(=O)C=C1CC[C@H]1[C@@H]3C[C@@H](O)[C@](O)(C(=O)CO)[C@@]3(C)C[C@H](O)[C@@]12F | inactive | – |
| OCC(CO)(CO)CO | inactive | – |
| COS(C)(=O)=O | inactive | – |
| OC[C@H]1O[C@@H]2O[C@H]3[C@H](O)[C@@H](O)[C@@H](O[C@H]4[C@H](O)[C@@H](O)[C@@H](O[C@H]5[C@H](O)[C@@H](O)[C@@H](O[C@H]6[C@H](O)[C@@H](O)[C@@H](O[C@H]7[C@H](O)[C@@H](O)[C@@H](O[C@H]1[C@H](O)[C@H]2O)O[C@@H]7CO)O[C@@H]6CO)O[C@@H]5CO)O[C@@H]4CO)O[C@@H]3CO | – | 1.18 µM (active) |
